Data: PubChem BioAssay AID1259415 (National Center for Advancing Translational Sciences (NCATS), 2018)
Where “and” joins values, the source holds several entries; their conditions need not be identical. Identical values can stand only once. Screen size: about 410,000 compounds; about 18,000 (4.4%) were called active. Another 7% or so got no clear call; they are omitted. Shown is part of a subset that was picked to be rich in actives. Unmarked numbers belong to inactive results. Cut-off read from the data, not from the text of the source: active = activity change below about -60%; inconclusive = no clear call, values can overlap the other calls; inactive = above about -39%.

assay: qHTS Assay for inhibitors of the human cytomegalovirus (HCMV); settings: HFF cells, HCMV-luciferase reporter, 72 h; at 57.5 µM; active compounds read low
Text: NCGC Assay Overview: Infection with human cytomegalovirus (HCMV) continues to pose significant threats for pregnant women and immunocompromised hosts. HCMV causes serious morbidity and mortality in transplant recipients, and congenital HCMV is the leading infectious cause of mental retardation and deafness in children. In the 1990s, the annual costs associated with the disease burden of congenital CMV were estimated at around $2 billion. A HCMV vaccine is not available yet and HCMV therapies result in intolerable side effects and emergence of drug resistant viruses. […] Towards this goal we have developed and characterized a luciferase HCMV reporter that was initially used in 96 well plates and then optimized to 1536-well plates for utilization in screening of the MLSMR collection, the NGCG diversity collection and the NCGC Pharmaceutical Collection of approved and investigational drugs.
NCGC Assay Protocol Summary:
This is a cell-based assay for HCMV inhibition in HFFs cells. The screening used 2 compound doses and the HCMV-luciferase at MOI of 1 PFU/cell. Cells were treated and infected with HCMV. At 72 h post infection cell lysates were collected and luciferase activity was determined using the Glomax-Multi + Detection System (Promega, Madison, WI). Data were normalized to the controls for basal activity (buffer only) and known HCMV inhibitors Salinmoycin.
1536-well assay protocol for the assay:
(1) Add 3 ul CMV/HFF cell culture. 1000 cells/well in DMEM nirmal media.
(2) Incubate 16 hr at 37C.
(3) Add 23 nl control compound, 10uM of Salinomycin.
(4) Add 23 nl compounds in DMSO solution.
(5) Add 3 ul CMV suspension. Final 1 puf/ul, Virus stock 2000pfu/ul
(6) Incubate 72 hrs at 37C.
(7) Add 4 ul OneGlo Luc Reagent.
(8) Incubate 5 min at room temperature.
% is set by controls: 0 for no effect and ±100 for the full control effect.

Row | Compound | activity change, negative = inhibition
1 | Cc1ccc(-n2c(SCC(=O)Nc3ncc(Cl)cc3Cl)nc3ccccc32)cc1 | -98.7% (active)
2 | Cc1cc(OCC(=O)Nc2ncn[nH]2)c(C)c(C)c1Br | 1.07%
3 | Cc1ccccc1NC(=O)Cn1c(=O)n(CC2CCC(C(=O)NCCc3ccccc3)CC2)c(=O)c2ccccc21 (centres undefined) | 16.2%
4 | O=C(CCOc1ccccc1)N(Cc1cccnc1)c1nc2ccc(Cl)cc2s1 | -5.41%
5 | O=C(COC(=O)Cc1ccccc1F)NCCc1ccccc1 | 106%
6 | O=c1cc(CSc2ncn[nH]2)[nH]c2ccc(F)cc12 | 10.7%
7 | N#Cc1nc(COc2ccc(-c3ccccc3)cc2)oc1NCc1cccnc1 | -63.4% (active)
8 | C#CC(C)(CC)NC(=O)Cn1nnc(-c2ccc(OCc3c(F)cccc3Cl)cc2)n1 (centres undefined) | -28.3%
9 | COc1ccc(NC(=O)NNC(=O)COc2cc(C)c(Cl)c(C)c2)c(OC)c1 | -4.84%
10 | O=C(OCc1nnc(-c2ccccc2)o1)c1cc(=O)[nH]c2ccccc12 | -98.7% (active)
11 | COc1cccc(C(=O)NC2(C(F)(F)F)C(=O)Nc3c2c(=O)[nH]c(=O)n3-c2ccc(C)cc2)c1 (centres undefined) | 23.5%
12 | Cc1ccc(C)c(S(=O)(=O)N2CCN(c3ncnc4sccc34)CC2)c1 | -96.6% (active)
13 | O=c1c2ccccc2ncn1CCCCOc1ccccc1F | -105% (active)
14 | Cc1ccc(-c2noc(CSc3nnc(-c4ccc(Cl)cc4)n3C)n2)cc1 | -12.3%
15 | CCOCCn1ccc2c(OCC(=O)NCc3ccc(C)cc3)cccc2c1=O | 22.4%
16 | COc1ccc2c(c1)C(C)=CC(C)(C)N2C(=O)Nc1ccccc1 | -99.4% (active)
17 | COc1ccc(C(=O)NCC(c2ccco2)N2CCc3ccccc32)cc1OC (centres undefined) | -5.62%
18 | CC(C)CC(NC(=O)C1CCCN1C(=O)[C@@H](C)NC(=O)OCc1ccccc1)C(=O)NCC(N)=O (some centres undefined) | -24.5%
19 | Cc1cccc(C(=O)N2CCc3cc(CNC(=O)Cc4ccc(F)cc4)ccc32)c1 | 5.96%
20 | CCc1ccccc1NC(=O)c1cnn(-c2ccc(F)cc2)c1C1CCNCC1 | 2.44%
21 | COc1ccc(-c2nc(S(=O)(=O)c3ccccc3)c(N3CCCCC3)o2)cc1 | -14.3%
22 | COc1ccc(NC(=O)c2cc3cc(C)ccc3n2C)cc1 | 5.58%

Row | Compound | activity change, negative = inhibition
23 | Nc1[nH]c(C(=O)c2ccccc2)c(-c2ccc(Br)cc2)c1C(=O)NC1CC1 | -20.4%
24 | COc1ccc(-c2nn(CC(=O)Nc3ccccc3F)c3c2cnc2ccc(F)cc23)cc1 | 39.2%
25 | COc1ccc2[nH]c3c(c2c1)CCN1C(=O)C(CC(=O)NCc2cccc(C(F)(F)F)c2)C[C@H](C(=O)N2CCOCC2)[C@@]31C (some centres undefined) | -2.74%
26 | CCc1ccc(Nc2n[n+](-c3ccccc3)c(-c3cccc(Cl)c3Cl)s2)cc1 | -69.1% (active)
27 | Clc1ccc(C[n+]2cc(-c3ccc(Cl)cc3)n3c2CCC3)cc1 | -74.1% (active)
28 | O=C(Nc1ccc(F)cc1F)c1ccc2c(=O)n3c(nc2c1)CCCCC3 | 61.7%
29 | CC(C)(C)c1ccc(OC(=O)N2CCCCC2)cc1 | 29.6%
30 | Cc1ccc2nc(/C(C#N)=C/c3ccc(-c4ccc(C(=O)OC(C)C)cc4)o3)[nH]c2c1 | 41%
31 | CCOc1ccc(NC(=O)Cn2c(=O)n(CCCC(=O)NCc3ccc4c(c3)OCO4)c(=O)c3ccccc32)cc1 | 22.9%
32 | Cc1nn(-c2ccc(N3CCCCC3)nn2)c(C)c1CCC(=O)NCc1ccccc1F | -16.6%
33 | CC1=C(C)CC(C(=O)NC(C)CCc2ccccc2)C(C(=O)O)C1 (centres undefined) | 16.1%
34 | CC(=O)Nc1ccc(S(=O)(=O)NCC2CCC(C(=O)NCCc3ccccc3)CC2)cc1 (centres undefined) | 0% and -12.6%
35 | CNc1ccc(-c2nc(-c3ccccc3C)no2)cc1[N+](=O)[O-] | 63.3%
36 | CCn1cc2nc(SCc3ccccc3Cl)n(CCc3ccccc3)c(=O)c2n1 | -14.7%
37 | CC(C)=CCc1c(O)c(CC=C(C)C)c2occ(-c3ccc(O)cc3)c(=O)c2c1O | -100% (active)
38 | COc1ccc(OCc2ccc(-c3nc(C#N)c(N4CCN(c5ccccc5)CC4)o3)o2)cc1 | 2.46%
39 | COc1cc(C(=O)N2CCN(c3ccc(Nc4ccc(C)cc4)nn3)CC2)cc(OC)c1OC | 36.3%
40 | CC(=O)N1CCc2c(sc(NC(=O)CCS(=O)(=O)c3ccccc3)c2C#N)C1 | -99.8% (active)
41 | Cc1ccc(Cl)cc1N1CCN(S(=O)(=O)c2cc3[nH]c(=O)c(=O)[nH]c3cc2C)CC1 | 14.4%
42 | CCc1ccc(NC(=O)C2CCCN2S(=O)(=O)c2ccc3nc(-c4ccccc4)[nH]c3c2)cc1 (centres undefined) | -18.7%
43 | CC(C)c1nnc(NC(=O)C2CCCN2S(=O)(=O)c2ccc(Cl)cc2)s1 (centres undefined) | 2.67%
44 | C#CCOc1ccccc1/C=C1/C(=O)ON=C1C | 52.7%
